Active and inactive are the calls of the source.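 Rule for the calls: active = compounds whose rat M5 calcium response changes with dose, giving a fitted curve judged by the depositor; inactive = the rest, with no dose-dependent response.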
molecular target: Muscarinic acetylcholine receptor M5 (Rattus norvegicus) (UniProt P08911); test: off-target potentiation of rat M5 ACh response – CHO-K1 cells, calcium fluorescence, ACh EC20, selectivity assay for M4 PAM optimization project, SAR follow-up (AID 623946); details: CHO-K1 rM5, calcium fluorescence; series mostly up to 30 µM; % ACh max response: at the top concentration
Sequence (P08911 whole entry, looked up): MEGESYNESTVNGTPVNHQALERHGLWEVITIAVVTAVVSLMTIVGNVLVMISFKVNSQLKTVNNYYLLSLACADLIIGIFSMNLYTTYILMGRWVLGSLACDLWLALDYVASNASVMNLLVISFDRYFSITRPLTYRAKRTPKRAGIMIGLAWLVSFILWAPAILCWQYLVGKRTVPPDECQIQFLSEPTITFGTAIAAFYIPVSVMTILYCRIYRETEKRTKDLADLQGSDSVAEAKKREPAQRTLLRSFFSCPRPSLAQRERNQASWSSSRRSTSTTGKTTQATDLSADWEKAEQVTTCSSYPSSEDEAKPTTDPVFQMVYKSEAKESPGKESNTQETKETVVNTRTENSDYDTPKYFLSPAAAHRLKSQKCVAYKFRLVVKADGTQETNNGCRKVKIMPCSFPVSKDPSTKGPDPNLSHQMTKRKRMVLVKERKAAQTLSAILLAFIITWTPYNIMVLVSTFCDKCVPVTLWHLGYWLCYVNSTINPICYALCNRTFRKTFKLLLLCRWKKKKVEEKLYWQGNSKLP

| Compound | outcome | % ACh max response |
| --- | --- | --- |
| Cc1nc2sc(C(=O)NCc3ccccc3)c(N)c2c(C)c1Cl | inactive |  |
| Cc1nc2sc(C(=O)NC3CC3)c(N)c2c(C)c1Cl |  | 17.9 (inactive) |
| Cc1nc2sc(C(=O)NCCc3ccncc3)c(N)c2c(C)c1Cl |  | 19.3 (inactive) |
| Cc1nc2sc(C(=O)NCc3ccncn3)c(N)c2c(C)c1Cl |  | 15.2 (inactive) |
| COc1ccc(C)c2sc(NC(=O)c3ccncc3)nc12 |  | 16 (inactive) |
| Cc1nc2sc(C(=O)NCc3ccc4c(c3)OCO4)c(N)c2c(C)c1Cl | inactive |  |
| Cc1nc2sc(C(=O)NCc3cccc(F)c3F)c(N)c2c(C)c1Cl |  | 16.2 (inactive) |
| Cc1nc2sc(C(=O)NCc3cccnc3)c(N)c2c(C)c1Cl | inactive |  |
| Cc1nc2sc(C(=O)NCc3nccs3)c(N)c2c(C)c1Cl |  | 18.3 (inactive) |
| Cc1nc2sc(C(=O)NCc3ccncc3)c(N)c2c(C)c1Cl | inactive |  |

— PubChem BioAssay AID623946 (Vanderbilt Specialized Chemistry Center, 2012)
